Experimental data published in article PMC7862700, “An all-to-all approach to the identification of sequence-specific readers for epigenetic DNA modifications on cytosine”.

How the values were obtained:
Test in all cases: DAPPL (digital affinity profiling via proximity ligation, sequencing); 10 mM Tris-HCl pH 7.5, 50 mM NaCl, 1 mM DTT, 4% glycerol, room temperature, 30 min; GST-TFs on glutathione beads, 16-mer random dsDNA library, 0.1% formaldehyde crosslink after washing; high values mean tight binding
[1] = target: T1, FEV (Homo sapiens, UniProt Q99581 1-238); details: protein: recombinant; tags: N-terminal GST; dsDNA, one strand shown
T1 sequence: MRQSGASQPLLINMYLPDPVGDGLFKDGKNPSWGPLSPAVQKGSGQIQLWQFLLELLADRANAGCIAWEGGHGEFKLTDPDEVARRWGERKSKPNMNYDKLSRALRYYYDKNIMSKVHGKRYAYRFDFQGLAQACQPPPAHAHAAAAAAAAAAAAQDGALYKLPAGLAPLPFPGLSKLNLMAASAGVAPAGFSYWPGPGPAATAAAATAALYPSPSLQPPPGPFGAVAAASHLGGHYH
In short: (§1)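 Yeast served to express human transcription factors as GST fusions, which were then captured on glutathione beads and labelled with DNA barcodes. Pooled with a tag-only sample, they were incubated with 200 nmole of a 16-mer random double-stranded DNA library for 30 min at room temperature in Tris/NaCl/DTT/glycerol buffer, washed, crosslinked with 0.1% formaldehyde, ligated by proximity, amplified by PCR and sequenced. Dividing each hexamer's read frequency for a factor by its frequency for the tag-only sample gives the binding signal.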

[2] = target: ETV5 (Homo sapiens, UniProt P41161 1-510); details: protein: recombinant; tags: N-terminal GST; dsDNA, one strand shown
In short: as §1

[3] = target: HSF1 (Homo sapiens, UniProt Q00613 1-529); details: protein: recombinant; tags: N-terminal GST; chain copies: 3; dsDNA, one strand shown
In short: as §1

[4] = target: T2, SPIC (Homo sapiens, UniProt Q8N5J4 1-248); details: protein: recombinant; tags: N-terminal GST; dsDNA, one strand shown
T2 sequence: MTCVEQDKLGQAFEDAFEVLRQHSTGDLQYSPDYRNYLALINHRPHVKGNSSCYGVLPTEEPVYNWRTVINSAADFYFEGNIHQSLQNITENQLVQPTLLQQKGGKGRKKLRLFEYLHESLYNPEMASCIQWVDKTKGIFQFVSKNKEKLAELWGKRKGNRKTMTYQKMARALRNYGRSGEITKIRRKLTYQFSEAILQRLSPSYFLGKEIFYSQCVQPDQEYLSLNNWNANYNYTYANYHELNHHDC
In short: as §1

[5] = target: ELF4 (Homo sapiens, UniProt Q99607 1-663); details: protein: recombinant; tags: N-terminal GST; dsDNA, one strand shown
In short: as §1

[6] = target: T3, ELK4 (Homo sapiens, UniProt P28324-2 1-405); details: protein: recombinant; tags: N-terminal GST; dsDNA, one strand shown
T3 sequence: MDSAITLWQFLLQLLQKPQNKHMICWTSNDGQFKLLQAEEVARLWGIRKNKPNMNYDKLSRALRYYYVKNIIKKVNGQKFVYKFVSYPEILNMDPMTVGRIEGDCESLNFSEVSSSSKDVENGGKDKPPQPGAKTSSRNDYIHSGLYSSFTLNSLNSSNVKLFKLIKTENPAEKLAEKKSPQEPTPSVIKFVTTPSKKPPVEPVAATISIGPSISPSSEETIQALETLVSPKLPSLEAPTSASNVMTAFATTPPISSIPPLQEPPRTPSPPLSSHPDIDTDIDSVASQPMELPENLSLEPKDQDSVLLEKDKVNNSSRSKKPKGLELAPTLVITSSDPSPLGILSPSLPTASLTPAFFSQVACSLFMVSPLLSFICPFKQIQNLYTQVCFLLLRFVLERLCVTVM
In short: as §1

[7] = target: T4, ETV2 (Homo sapiens, UniProt O00321 1-342); details: protein: recombinant; tags: N-terminal GST; dsDNA, one strand shown
T4 sequence: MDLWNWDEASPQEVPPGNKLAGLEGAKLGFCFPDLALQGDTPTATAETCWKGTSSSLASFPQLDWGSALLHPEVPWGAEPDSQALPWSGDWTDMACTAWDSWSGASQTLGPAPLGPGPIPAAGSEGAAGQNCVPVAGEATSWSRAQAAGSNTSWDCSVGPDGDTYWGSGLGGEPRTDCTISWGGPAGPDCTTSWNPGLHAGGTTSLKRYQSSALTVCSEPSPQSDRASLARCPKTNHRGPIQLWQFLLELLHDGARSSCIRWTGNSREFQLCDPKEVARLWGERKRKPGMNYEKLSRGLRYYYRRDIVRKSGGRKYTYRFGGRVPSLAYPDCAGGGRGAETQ
In short: as §1

[8] = target: T5, ELF3 (Homo sapiens, UniProt P78545 1-371); details: protein: recombinant; tags: N-terminal GST; dsDNA, one strand shown
T5 sequence: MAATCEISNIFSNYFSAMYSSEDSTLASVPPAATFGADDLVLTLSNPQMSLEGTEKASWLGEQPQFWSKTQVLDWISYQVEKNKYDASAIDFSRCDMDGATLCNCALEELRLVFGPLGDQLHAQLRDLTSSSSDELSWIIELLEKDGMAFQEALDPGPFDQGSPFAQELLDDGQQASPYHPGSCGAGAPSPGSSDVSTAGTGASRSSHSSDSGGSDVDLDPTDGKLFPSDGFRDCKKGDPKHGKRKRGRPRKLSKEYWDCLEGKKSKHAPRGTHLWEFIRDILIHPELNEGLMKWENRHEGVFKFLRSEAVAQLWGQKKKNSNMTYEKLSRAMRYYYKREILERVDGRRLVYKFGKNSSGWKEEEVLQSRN
In short: as §1

[9] = target: ETV1 (Homo sapiens, UniProt P50549 1-477); details: protein: recombinant; tags: N-terminal GST; dsDNA, one strand shown
In short: as §1

[10] = target: T6, ERF (Homo sapiens, UniProt P50548 1-548); details: protein: recombinant; tags: N-terminal GST; dsDNA, one strand shown
T6 sequence: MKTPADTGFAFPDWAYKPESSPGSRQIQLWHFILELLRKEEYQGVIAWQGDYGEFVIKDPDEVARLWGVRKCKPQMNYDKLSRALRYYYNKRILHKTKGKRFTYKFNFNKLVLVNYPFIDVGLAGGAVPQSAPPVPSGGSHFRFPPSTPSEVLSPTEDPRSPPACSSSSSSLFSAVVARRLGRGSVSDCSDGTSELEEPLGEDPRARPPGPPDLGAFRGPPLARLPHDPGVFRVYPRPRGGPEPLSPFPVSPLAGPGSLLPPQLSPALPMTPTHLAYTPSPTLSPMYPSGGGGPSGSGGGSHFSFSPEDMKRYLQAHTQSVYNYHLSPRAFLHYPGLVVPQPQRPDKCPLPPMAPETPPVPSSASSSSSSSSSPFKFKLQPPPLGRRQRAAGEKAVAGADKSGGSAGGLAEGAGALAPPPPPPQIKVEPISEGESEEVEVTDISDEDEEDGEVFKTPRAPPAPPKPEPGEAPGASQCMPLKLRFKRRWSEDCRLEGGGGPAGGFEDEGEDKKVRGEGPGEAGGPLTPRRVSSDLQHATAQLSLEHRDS
In short: as §1

[11] = target: T7, ETV3L (Homo sapiens, UniProt Q6ZN32 1-361); details: protein: recombinant; tags: N-terminal GST; dsDNA, one strand shown
T7 sequence: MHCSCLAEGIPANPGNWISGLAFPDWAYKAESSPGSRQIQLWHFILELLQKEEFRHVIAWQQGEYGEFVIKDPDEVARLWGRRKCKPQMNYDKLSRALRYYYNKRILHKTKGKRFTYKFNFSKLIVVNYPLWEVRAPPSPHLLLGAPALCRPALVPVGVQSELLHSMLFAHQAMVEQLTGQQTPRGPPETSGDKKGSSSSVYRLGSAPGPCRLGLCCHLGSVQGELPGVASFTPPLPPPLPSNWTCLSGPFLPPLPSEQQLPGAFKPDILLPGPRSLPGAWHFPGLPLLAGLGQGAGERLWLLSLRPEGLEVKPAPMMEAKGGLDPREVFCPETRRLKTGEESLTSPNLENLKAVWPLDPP
In short: as §1

[12] = target: T8, ETS2 (Homo sapiens, UniProt P15036 1-469); details: protein: recombinant; tags: N-terminal GST; dsDNA, one strand shown
T8 sequence: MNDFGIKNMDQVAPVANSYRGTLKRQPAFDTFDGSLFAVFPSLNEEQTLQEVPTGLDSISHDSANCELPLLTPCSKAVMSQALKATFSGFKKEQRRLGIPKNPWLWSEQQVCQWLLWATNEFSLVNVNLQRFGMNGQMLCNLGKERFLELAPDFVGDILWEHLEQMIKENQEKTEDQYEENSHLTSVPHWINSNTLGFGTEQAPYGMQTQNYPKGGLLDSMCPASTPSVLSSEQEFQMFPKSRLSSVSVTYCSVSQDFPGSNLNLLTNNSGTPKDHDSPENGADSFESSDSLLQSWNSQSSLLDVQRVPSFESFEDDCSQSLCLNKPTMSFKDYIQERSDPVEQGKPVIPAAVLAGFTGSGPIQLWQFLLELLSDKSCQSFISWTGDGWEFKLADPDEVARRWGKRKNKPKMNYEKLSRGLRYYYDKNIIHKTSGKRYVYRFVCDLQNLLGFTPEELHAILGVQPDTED
In short: as §1

[13] = target: T9, SPDEF (Homo sapiens, UniProt O95238 1-335); details: protein: recombinant; tags: N-terminal GST; dsDNA, one strand shown
T9 sequence: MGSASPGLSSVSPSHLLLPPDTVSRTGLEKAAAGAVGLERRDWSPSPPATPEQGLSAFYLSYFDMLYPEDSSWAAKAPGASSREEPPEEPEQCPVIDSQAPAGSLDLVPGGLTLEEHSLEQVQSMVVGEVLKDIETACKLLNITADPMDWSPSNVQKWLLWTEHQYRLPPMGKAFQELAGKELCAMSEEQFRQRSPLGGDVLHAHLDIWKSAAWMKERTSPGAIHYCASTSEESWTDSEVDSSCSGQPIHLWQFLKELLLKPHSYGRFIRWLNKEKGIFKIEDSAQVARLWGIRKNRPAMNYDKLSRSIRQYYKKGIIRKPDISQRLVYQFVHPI
In short: as §1

[14] = target: T10, ETV7 (Homo sapiens, UniProt Q9Y603 1-341); details: protein: recombinant; tags: N-terminal GST; dsDNA, one strand shown
T10 sequence: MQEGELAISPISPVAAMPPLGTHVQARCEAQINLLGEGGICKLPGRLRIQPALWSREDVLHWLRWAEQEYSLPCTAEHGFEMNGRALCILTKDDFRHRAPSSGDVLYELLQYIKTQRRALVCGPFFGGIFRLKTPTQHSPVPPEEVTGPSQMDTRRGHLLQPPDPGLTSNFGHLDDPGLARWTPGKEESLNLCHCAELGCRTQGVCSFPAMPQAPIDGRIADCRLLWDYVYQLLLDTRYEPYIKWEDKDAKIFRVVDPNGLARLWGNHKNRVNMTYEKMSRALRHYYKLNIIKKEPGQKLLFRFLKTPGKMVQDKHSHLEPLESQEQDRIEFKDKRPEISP
In short: as §1

[15] = target: T11, ELF5 (Homo sapiens, UniProt Q9UKW6-2 1-255); details: protein: recombinant; tags: N-terminal GST; dsDNA, one strand shown
T11 sequence: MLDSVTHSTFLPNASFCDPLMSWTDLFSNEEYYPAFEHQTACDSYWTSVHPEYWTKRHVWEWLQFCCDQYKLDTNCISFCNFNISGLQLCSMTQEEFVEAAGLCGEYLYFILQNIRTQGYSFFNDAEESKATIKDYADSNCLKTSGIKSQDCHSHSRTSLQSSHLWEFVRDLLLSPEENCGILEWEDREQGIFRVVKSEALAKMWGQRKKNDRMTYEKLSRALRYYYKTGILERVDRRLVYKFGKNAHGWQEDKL
In short: as §1

[16] = target: T12, ETV3 (Homo sapiens, UniProt P41162-2 1-143); details: protein: recombinant; tags: N-terminal GST; dsDNA, one strand shown
T12 sequence: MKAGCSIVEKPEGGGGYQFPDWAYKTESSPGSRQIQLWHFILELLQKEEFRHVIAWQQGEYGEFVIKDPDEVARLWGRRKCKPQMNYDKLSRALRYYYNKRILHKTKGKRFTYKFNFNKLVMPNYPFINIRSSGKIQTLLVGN
In short: as §1

[17] = target: ETV6 (Homo sapiens, UniProt P41212 1-452); details: protein: recombinant; tags: N-terminal GST; dsDNA, one strand shown
In short: as §1

ETV5, sequence (P41161 whole entry): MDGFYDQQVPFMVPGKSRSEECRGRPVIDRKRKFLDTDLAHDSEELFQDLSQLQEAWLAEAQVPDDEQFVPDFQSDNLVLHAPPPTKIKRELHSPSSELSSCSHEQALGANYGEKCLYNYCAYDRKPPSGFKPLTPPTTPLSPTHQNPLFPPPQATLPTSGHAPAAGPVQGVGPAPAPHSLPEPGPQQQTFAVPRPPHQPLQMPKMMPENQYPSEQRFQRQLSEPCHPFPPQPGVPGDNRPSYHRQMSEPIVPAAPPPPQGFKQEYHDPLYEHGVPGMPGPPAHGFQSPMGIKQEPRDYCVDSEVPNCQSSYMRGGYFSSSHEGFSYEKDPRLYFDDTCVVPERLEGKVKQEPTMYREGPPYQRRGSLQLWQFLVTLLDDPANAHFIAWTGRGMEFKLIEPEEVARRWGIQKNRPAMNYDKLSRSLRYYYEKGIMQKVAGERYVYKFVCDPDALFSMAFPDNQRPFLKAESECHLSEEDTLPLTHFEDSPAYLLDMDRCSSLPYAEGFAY
ETV1, sequence (P50549 whole entry): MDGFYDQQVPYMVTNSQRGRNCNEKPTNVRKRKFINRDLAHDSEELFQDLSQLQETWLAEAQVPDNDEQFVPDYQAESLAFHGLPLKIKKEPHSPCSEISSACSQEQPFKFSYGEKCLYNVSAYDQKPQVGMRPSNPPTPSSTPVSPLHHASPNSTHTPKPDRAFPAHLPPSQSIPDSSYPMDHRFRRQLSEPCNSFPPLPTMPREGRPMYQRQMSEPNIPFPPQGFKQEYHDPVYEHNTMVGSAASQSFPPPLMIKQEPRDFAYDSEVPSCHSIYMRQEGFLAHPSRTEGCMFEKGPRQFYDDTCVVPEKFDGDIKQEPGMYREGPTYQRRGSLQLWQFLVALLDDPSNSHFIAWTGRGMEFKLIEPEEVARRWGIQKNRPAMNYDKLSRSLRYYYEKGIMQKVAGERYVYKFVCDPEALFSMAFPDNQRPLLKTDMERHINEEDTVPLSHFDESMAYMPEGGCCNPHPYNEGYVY
HSF1, sequence (Q00613 whole entry): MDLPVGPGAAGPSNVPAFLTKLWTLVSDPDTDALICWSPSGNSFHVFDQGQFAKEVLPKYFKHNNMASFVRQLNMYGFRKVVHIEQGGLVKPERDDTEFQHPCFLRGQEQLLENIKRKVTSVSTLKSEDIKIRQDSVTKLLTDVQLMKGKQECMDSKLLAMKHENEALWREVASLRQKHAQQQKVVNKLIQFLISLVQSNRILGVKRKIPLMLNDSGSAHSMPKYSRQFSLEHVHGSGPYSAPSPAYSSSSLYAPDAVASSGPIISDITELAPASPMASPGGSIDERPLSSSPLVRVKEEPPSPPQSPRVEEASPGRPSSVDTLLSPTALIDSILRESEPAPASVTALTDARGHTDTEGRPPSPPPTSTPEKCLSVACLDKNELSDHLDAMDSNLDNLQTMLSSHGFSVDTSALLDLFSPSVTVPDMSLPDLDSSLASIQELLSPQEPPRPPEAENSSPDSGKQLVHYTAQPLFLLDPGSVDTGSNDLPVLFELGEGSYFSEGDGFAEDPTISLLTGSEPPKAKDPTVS
ELF4, sequence (Q99607 whole entry): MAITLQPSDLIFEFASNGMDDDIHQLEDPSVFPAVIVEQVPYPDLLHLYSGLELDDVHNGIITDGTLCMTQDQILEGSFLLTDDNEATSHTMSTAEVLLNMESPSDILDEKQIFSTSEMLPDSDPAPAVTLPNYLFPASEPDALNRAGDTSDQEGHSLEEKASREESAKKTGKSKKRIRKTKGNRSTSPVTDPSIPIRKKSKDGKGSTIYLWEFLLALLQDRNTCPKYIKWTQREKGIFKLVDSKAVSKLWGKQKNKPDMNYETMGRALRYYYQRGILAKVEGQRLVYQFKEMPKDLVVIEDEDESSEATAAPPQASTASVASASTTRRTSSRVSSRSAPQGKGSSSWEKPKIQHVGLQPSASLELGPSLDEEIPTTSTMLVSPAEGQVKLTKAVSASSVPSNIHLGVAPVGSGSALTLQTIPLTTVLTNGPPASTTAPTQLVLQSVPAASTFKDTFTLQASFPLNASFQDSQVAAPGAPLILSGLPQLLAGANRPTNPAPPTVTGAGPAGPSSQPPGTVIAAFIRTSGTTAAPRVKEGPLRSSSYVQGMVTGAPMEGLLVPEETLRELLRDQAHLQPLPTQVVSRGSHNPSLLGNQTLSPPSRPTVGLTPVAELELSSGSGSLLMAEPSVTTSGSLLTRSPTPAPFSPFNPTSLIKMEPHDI
ETV6, sequence (P41212 whole entry): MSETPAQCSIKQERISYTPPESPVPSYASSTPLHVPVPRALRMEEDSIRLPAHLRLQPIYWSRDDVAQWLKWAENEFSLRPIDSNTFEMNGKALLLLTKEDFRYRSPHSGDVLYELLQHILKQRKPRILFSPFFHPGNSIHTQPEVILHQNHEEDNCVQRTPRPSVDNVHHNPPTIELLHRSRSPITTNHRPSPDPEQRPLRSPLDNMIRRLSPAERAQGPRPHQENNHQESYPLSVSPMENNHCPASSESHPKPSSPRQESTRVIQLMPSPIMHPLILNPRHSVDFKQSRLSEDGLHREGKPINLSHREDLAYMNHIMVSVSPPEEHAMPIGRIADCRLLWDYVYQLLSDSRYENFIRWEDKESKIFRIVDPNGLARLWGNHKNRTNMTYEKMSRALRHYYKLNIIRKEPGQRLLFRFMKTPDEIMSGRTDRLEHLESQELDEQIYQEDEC

Sequence: AATGGG
- binding signal [1]: 1.25 fold enrichment (6-mer frequency, TF over GST control)
- binding signal [2]: 1.28 fold enrichment (6-mer frequency, TF over GST control)
- binding signal [3]: 1.02 fold enrichment (6-mer frequency, TF over GST control)
- binding signal [4]: 1.26 fold enrichment (6-mer frequency, TF over GST control)
- binding signal [5]: 1.16 fold enrichment (6-mer frequency, TF over GST control)
- binding signal [6]: 1.27 fold enrichment (6-mer frequency, TF over GST control)
- binding signal [7]: 1.22 fold enrichment (6-mer frequency, TF over GST control)
- binding signal [8]: 1.13 fold enrichment (6-mer frequency, TF over GST control)
- binding signal [9]: 1.21 fold enrichment (6-mer frequency, TF over GST control)
- binding signal [10]: 1.16 fold enrichment (6-mer frequency, TF over GST control)
- binding signal [11]: 1.15 fold enrichment (6-mer frequency, TF over GST control)
- binding signal [12]: 1.19 fold enrichment (6-mer frequency, TF over GST control)
- binding signal [13]: 1.12 fold enrichment (6-mer frequency, TF over GST control)
- binding signal [14]: 1.2 fold enrichment (6-mer frequency, TF over GST control)
- binding signal [15]: 1.2 fold enrichment (6-mer frequency, TF over GST control)
- binding signal [16]: 1.19 fold enrichment (6-mer frequency, TF over GST control)
- binding signal [17]: 1.2 fold enrichment (6-mer frequency, TF over GST control)
